Screening data from PubChem BioAssay.
Sampled rows, rich in hits. Any-hit rate of the full collection: about 1.8%.
HTR2A ag: mouse Htr2a agonists via beta-arrestin recruitment, primary screen, cell-based, luminescence | AID 624169, 2012 | 360,000 tested, 0.66% active | CHO-K1 mHTR2A beta-arrestin complementation; percent of 30 µM serotonin response | 5-hydroxytryptamine receptor 2A (Mus musculus), P35363 | activation, % at 7.6 µM;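 active means activation above a run cutoff, the mean activation of all tested compounds plus 3 SD, cut at about 14% in these data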;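 further: 0% = plate median of compound wells and 100% = 30 µM serotonin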
MsrA inhibitor: bovine MsrA enzyme inhibitors, primary screen, biochemical, absorbance, HTS | Methionine sulfoxide reductase A (Bos taurus) | purified bovine MsrA, absorbance read-out | inhibition, % at 15.5 µM | 360,000 tested, 0.75% active; in the data active means inhibition above about 4.5%;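 further: 0% = vehicle wells with enzyme and 100% = reference inhibitor wells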
GC-A act: GC-A stimulated cGMP production enhancers – HEK293 GC-A cells, cGMP TR-FRET, EC30 ANP, primary screen; Atrial natriuretic peptide receptor 1 (Homo sapiens), P16066; 0% at EC30 ANP, 100% saturating ANP; activation, % at 10 µM; 370,000 tested, 0.14% active; in the data active means activation above about 40%
Target sequence (P16066 whole entry, looked up): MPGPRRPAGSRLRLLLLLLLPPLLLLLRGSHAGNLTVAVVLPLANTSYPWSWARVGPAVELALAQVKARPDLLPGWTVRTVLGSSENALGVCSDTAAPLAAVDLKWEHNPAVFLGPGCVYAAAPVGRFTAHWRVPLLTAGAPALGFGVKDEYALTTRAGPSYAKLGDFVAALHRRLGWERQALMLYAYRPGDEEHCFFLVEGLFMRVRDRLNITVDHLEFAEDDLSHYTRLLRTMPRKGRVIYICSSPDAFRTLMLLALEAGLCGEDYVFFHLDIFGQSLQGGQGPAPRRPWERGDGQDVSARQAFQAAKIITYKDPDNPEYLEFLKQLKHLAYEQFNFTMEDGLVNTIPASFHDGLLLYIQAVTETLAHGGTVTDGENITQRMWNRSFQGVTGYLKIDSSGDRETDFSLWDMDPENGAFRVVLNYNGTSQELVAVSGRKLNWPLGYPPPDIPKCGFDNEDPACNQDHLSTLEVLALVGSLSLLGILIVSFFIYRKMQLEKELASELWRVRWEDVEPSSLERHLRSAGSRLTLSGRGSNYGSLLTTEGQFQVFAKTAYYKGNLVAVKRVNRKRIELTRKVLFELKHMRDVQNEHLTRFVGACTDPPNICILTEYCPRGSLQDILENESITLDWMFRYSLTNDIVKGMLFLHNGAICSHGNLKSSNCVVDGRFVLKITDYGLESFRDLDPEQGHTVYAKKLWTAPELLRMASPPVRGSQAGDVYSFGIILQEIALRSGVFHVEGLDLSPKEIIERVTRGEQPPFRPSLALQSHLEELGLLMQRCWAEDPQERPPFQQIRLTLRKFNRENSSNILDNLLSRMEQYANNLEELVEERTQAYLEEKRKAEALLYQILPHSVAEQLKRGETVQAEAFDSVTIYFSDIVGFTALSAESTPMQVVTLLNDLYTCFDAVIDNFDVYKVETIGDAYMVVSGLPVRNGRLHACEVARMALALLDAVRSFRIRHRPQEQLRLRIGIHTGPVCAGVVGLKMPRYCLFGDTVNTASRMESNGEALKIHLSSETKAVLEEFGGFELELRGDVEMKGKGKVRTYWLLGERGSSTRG
GC-B act: human GC-B receptor activators, primary screen, HEK293 GC-B cells, cGMP TR-FRET, EC30 CNP. Atrial natriuretic peptide receptor 2 (Homo sapiens), P20594. 0% at EC30 CNP, 100% saturating CNP. activation, % at 10 µM. 370,000 tested, 0.11% active. AID 1920062, 2024;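 active means activation at 10 µM reaching about 35% in either raw or pattern-adjusted values, limit read from the data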
MsrA act: bovine MsrA enzyme activators, primary screen, biochemical, absorbance, HTS; purified bovine MsrA, absorbance read-out; activation, % at 10.6 µM; 360,000 tested, 0.3% active; in the data active means activation above about 7.5%;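 further: 0% = vehicle and 100% = reference activator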
MsrA activ conf: bovine MsrA activators, retest, confirmation, biochemical, absorbance, HTS; shares compounds with MsrA act; purified bovine MsrA, absorbance read-out; AID 602270, 2012; 1,000 tested, 12% active; activation, % at 10.6 µM; in the data active means activation above about 4%;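 further: enzyme coupled to thioredoxin and thioredoxin reductase with NADPH; 0% = vehicle wells and 100% = reference activator wells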
* hit, by the source's call; nt = no result given.

SMILES | HTR2A ag | MsrA inhibitor | GC-A act | GC-B act | MsrA act | MsrA activ conf
COc1ccc(S[C@]2(C(=O)N3CCOCC3)CC(=O)N(S(=O)(=O)c3ccc(F)cc3)[C@@H]2c2ccc(OC)cc2)cc1 | nt | nt | -1 | 1 | nt | nt
Cc1ccc(OCC(=O)N(Cc2ccc(N(C)C)cc2)C2CCS(=O)(=O)C2)cc1 (stereo not given) | 3 | 0 | -1 | -1 | -3 | nt
O=C(O)Cn1nc(-c2ccccc2)oc1=O | 0 | -1 | 4 | -3 | -2 | nt
COc1ccc(/C=C/C(=O)N2CCN(c3ccccc3)CC2)cc1S(=O)(=O)N1CCOCC1 | -1 | 2 | 0 | -3 | 8.8* | 2
CN(C)CCCNC(=O)c1ccc(-c2nc(-c3ccc(Cl)cc3)cs2)cc1 | -7 | 1 | -2 | -26 | 8.3* | -2
COC(=O)CNC(=O)c1cc(OC)cc(OC)c1 | -3 | -1 | -2 | 4 | -5 | nt
CCc1ccc(Nc2nnc(SC3CCOC3=O)s2)cc1 (stereo not given) | 9 | 0 | 48* | 1 | -4 | nt
COc1ccccc1CNC(=O)C(=O)NCC1CCCO1 (stereo not given) | -3 | 0 | 0 | 2 | -5 | nt
C/C(=N/Nc1ccccc1C(=O)O)c1cccs1 | 0 | 4 | 2 | -2 | 16* | -3
Oc1cccc2oc(=S)[nH]c12 | 3 | 1 | -2 | -4 | 12* | -1
Cc1c(NC(=O)N2CCCCCC2)c(=O)n(-c2ccccc2)n1C | 4 | 2 | 2 | 4 | 8.4* | -4
CCOC(=O)N1CCN(C(=O)C[C@H]2C(=O)N(CCCOC)C3=CCCCC[C@]32C(=O)OC)CC1 | nt | nt | 1 | -1 | nt | nt
Cc1cc(N2CCCN(C)CC2)n2nc(C)nc2n1 | nt | nt | 1 | -2 | nt | nt
CCOC(=O)N1CCN(C(=O)c2noc3c2COc2ccccc2-3)CC1 | 8 | 1 | -2 | -4 | -4 | nt
S=C(c1ccc(-c2ccc(Br)cc2)o1)N1CCOCC1 | -5 | 2 | 28 | 36* | -5 | nt
Nc1cc(C2CCCC2)nn1-c1ccccc1 | 1 | -1 | -2 | 3 | 9.1* | -4
Cc1csc(N(C(=O)c2cccc(S(=O)(=O)N3CCCC3)c2)c2ccccc2)n1 | 5 | 0 | -1 | 3 | 15* | -3
CCCCNc1c(-c2ccc(SC(C)CC)c(OC)c2)nc2ccc(Cl)cn12 (stereo not given) | -3 | 1 | 40* | 21 | 0 | nt
COc1cccc(-c2nc(N3CCC(C)CC3)c3ccccc3n2)c1O | 1 | 2 | 4 | -5 | 8.2* | -5
Cc1cc(NC(=O)c2ccc(NS(=O)(=O)c3ccccc3F)cc2)no1 | nt | nt | 1 | -8 | nt | nt
O=C1C(Cl)=C(NCCN2CCCCC2)C(=O)c2ccccc21 | -2 | nt | nt | nt | 18* | nt
Cc1ccc(Cn2c(NCCc3ccccc3)nc3c2c(=O)n(C)c(=O)n3C)cc1 | 0 | 0 | 27 | 31 | 3 | nt
Cc1ccc2c(c1)C(CS(=O)(=O)NCc1ccc(F)cc1)NC2 (stereo not given) | nt | nt | 1 | 7 | nt | nt
O=C(CSc1n[nH]c(=O)[nH]c1=O)N1CCCCCC1 | -1 | -1 | 1 | -2 | -5 | nt
Cc1ccc(OC(=O)c2sc(Cl)nc2C)cc1C | -3 | 0 | 71* | 6 | 1 | nt
SMILES | HTR2A ag | MsrA inhibitor | GC-A act | GC-B act | MsrA act | MsrA activ conf
CN(Cc1ccccc1)C(=O)c1[nH]cnc1C(=O)N[C@@H](Cc1ccccc1)C(=O)OCc1ccccc1 | 23* | nt | nt | nt | 0 | nt
O=C1NCCN(Cc2ccc(Cl)c(F)c2)C1CC(=O)N1CCCCO1 (stereo not given) | 3 | -1 | -1 | -1 | 8.6* | -2
Cc1ccsc1/C=N/Nc1ncc(Cl)cc1Cl | -1 | 3 | -2 | 2 | -3 | nt
COc1cc(-c2cc(-c3ccc(O)cc3)nc(N)c2C#N)ccc1O | 0 | 2 | 1 | 2 | -8 | nt
COc1ccc(/C=C/C(=O)Nc2ccc(OC)nc2)cc1 | -1 | 5 | -3 | 0 | -5 | nt
O=C1C=C(c2c(O)ccc3ccccc23)c2ccccc2C1=O | 15* | -1 | 44* | 49* | 21* | 12*
CN(C)CC(=O)N[C@H]1C[C@@H]2O[C@@H](CO)CC[C@@H]2O[C@@H]1CCc1ccc(-c2ccc(F)cc2)cc1 | nt | nt | 7 | -3 | nt | nt
CC(=O)c1sc(N2CCOCC2)nc1-c1ccccc1 | -2 | 1 | -5 | -9 | -3 | nt
CCOC(=O)C1=NOC(C(=O)NCCO)(C(=O)C2CC2)C1 (stereo not given) | nt | nt | 0 | -9 | nt | nt
O=C(NCc1ccc(F)cc1)c1cc2ccccc2o1 | 3 | -1 | 1 | 6 | 9.6* | 0
Cc1onc(-c2ccccc2)c1C(=O)N/N=C/c1ccc([N+](=O)[O-])c(O)c1 | 5 | 1 | 0 | -1 | -3 | nt
C=C1C(=O)[C@]23C[C@H]1CC[C@H]2[C@]1(C)CCC[C@@](C)(C(=O)OC)[C@H]1C[C@@H]3O | nt | nt | 19 | 38* | nt | nt
CC(C)OP(=O)(OC(C)C)C(C)NC(=O)Cc1ccccc1 (stereo not given) | 0 | 0 | -4 | 5 | 17* | 0
C=CCN(CC#Cc1ccc(C(F)(F)F)cc1)CC=C | nt | nt | 8 | -2 | nt | nt
CCC[C@H]1[C@@H](N(C)Cc2cccs2)CC[C@@]23CCCN2C(=O)CCC[C@@H]13 | nt | nt | -13 | -12 | nt | nt
CN(C)C(=O)c1c(NC(=O)c2ccco2)sc2c1CCCCC2 | -6 | 1 | 0 | -2 | 2 | nt
COc1ccc2c(c1)CN1C(=O)N(Cc3ccccc3)S(=O)(=O)CC21 (stereo not given) | nt | nt | -2 | 1 | nt | nt
N#Cc1ccc(/C=C2\CC3(OC(=O)c4ccco4)CCCN2C3)cc1 (stereo not given) | nt | nt | 0 | -2 | nt | nt
COc1ccc(S[C@]2(C(=O)N3CCN(c4ncccn4)CC3)CC(=O)N(c3ccsc3)[C@@H]2c2ccc(OC)cc2)cc1 | nt | nt | 3 | -1 | nt | nt
COC(=O)C1CN(Cc2ccc(OC)cc2)CCS(=O)(=O)N1Cc1ccc(F)cc1 (stereo not given) | nt | nt | -7 | -8 | nt | nt
CCOC(=O)CSc1nc2sc3c(c2c(=O)n1-c1ccc(C)cc1)CCN(C)C3 | -1 | 4.6* | 16 | -2 | -9 | nt
